# In PubChem BioAssay (NCI):
# Values joined by “and” are separate entries in the source; they are usually repeats but may differ in a detail not shown here. Equal values may be shown once. Compounds without any hit were thinned out: in the full panel of roughly 79,000, 15% have a hit. Unmarked numbers belong to inactive results. Active and inactive are the calls of the source. Rule as the data show it: active = growth inhibition above about 70%; inactive = the rest.
# Assays:
# [1] = NCI Yeast Anticancer Drug Screen. Data for the rad50 strain (AID 155);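 also: 0% = growth of vehicle-only cultures of the same strain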; conditions: S. cerevisiae rad50 strain growth inhibition, stronger effect = higher value; at 50.0 µM unless noted
# Summary of the method: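 Readout: growth inhibition relative to vehicle-treated cultures. Compound exposure was carried out in a genetically defined yeast strain deficient in DNA damage repair.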
# [2] = NCI Yeast Anticancer Drug Screen. Data for the mec2-1 strain (AID 157); conditions: S. cerevisiae mec2-1 strain, stronger effect = higher value; at 50.0 µM unless noted
# Summary of the method: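 Readout is yeast growth inhibition, normalised to vehicle-treated controls, in the mec2-1 strain exposed to compound.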
# [3] = NCI Yeast Anticancer Drug Screen. Data for the sgs1 mgt1 strain (AID 161);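 also: 0% = growth of cultures given vehicle only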; conditions: S. cerevisiae sgs1 mgt1 strain, stronger effect = higher value; at 50.0 µM unless noted
# Summary of the method: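 Percent growth inhibition was derived by comparing compound-exposed mutant yeast with vehicle-exposed cultures. The strain carries alterations in DNA damage repair.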
# [4] = NCI Yeast Anticancer Drug Screen. Data for the cln2 rad14 strain (AID 165);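 also: 0% = growth equal to vehicle treated cultures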; conditions: S. cerevisiae cln2 rad14 strain, stronger effect = higher value; at 50.0 µM unless noted
# Summary of the method: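 Relative to vehicle controls, growth inhibition of compound-treated cln2 rad14 yeast was recorded.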
# [5] = NCI Yeast Anticancer Drug Screen. Data for the bub3 strain (AID 167); conditions: S. cerevisiae bub3 mutant strain, stronger effect = higher value; at 50.0 µM unless noted
# Summary of the method: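 Readout: yeast growth inhibition, expressed relative to vehicle-only wells. The test organism is a mutant strain from a panel with lesions in DNA repair or checkpoint genes.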
# [6] = NCI Yeast Anticancer Drug Screen. Data for the mlh1 rad18 strain (AID 175); conditions: S. cerevisiae mlh1 rad18 strain growth inhibition, stronger effect = higher value; at 50.0 µM unless noted
# Summary of the method: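 Test agents were incubated with a yeast strain of defined genotype (DNA damage repair defect). Inhibition of growth was derived by comparison with vehicle-exposed cultures.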
Structure (SMILES),growth inhibition [1],growth inhibition [2],growth inhibition [3],growth inhibition [4],growth inhibition [5],growth inhibition [6]
N=C(N)SCCc1cn2ccccc2n1,-5.45%,-45.9%,-17.1%,3.65%,-15.8%,1.05%
CSc1ccc2c(c1)N(CCCN(C)C)c1ccccc1S2,-15%,-4.15%,-1.05%,-13.8%,44.5%,33.5%
C=CCSCc1ccccc1,4.55%,2.95%,-13.6%,3.8%,-2.15%,19.7%
Cc1cc(C)nc(NS(=O)(=O)c2ccc(NC(=O)c3cccc4c(Nc5ccc(S(=O)(=O)Nc6nc(C)cc(C)n6)cc5)c5ccc(Cl)cc5nc34)cc2)n1,27.4%,35.7%,24.3%,33%,19.6%,30.7%
O=C(CSc1nc(-c2ccccc2)c(-c2ccccc2)[nH]1)N/N=C/c1ccc(O)cc1,-8.15%,-3.2%,-12.2%,-21.9%,5.6%,-25.6%
CC(NCCN1CCOCC1)c1ccc2ccccc2c1 (stereo not given),40.7%,15.4%,41.5%,23.9%,32.8%,42.6%
Nc1ncnc2c1ccn2COCCO,-8.25%,1.55%,4.7%,-43.9%,-12.5%,-3.9%
CC1(O)CCCC1(C)O (stereo not given),-29.1%,-21.1%,-19.1%,-38.9%,-21.7%,-23.8%
FC(F)(F)c1ccc2ccc3ccc(Cl)cc3c2c1,-7.5%,-24%,-4.3%,-10.4%,21.6%,-6.55%
CC12CC(O)C3C(CCC4CC(O)CCC43C)C1CCC2C(=O)CO (stereo not given),13.6%,14.2%,7.3%,13.2%,12.1%,10.4%
O=CC(O)C(Cl)C(Cl)C(O)CCl (stereo not given),-0.65% and 2.1%,-1.85% and -3.6%,0.65% and 8.3%,9.75% and -46%,-2.65% and -11%,40.7% and -14.5%
S=C(NC1CCCCC1)SSSSC(=S)NC1CCCCC1,15.7%,5%,22.2%,9.55%,13.9%,20.2%
O=S1(=O)C2C=CC1C(Br)C(Br)CC2 (stereo not given),-9.4%,13.9%,26.8%,12%,-0.15%,20.4%
O/N=C1/C2CC3CC1(c1ccccc1)CC(/C3=N/O)/C2=N\O (stereo not given),9.15%,17.3%,-12.1%,0.35%,-17.8%,-4.75%
O=c1cnn2c(n1)OC1C(O)C(CO)OC12 (stereo not given),3.55%,-2.5%,9.6%,-21.7%,-11.7%,22%
CC/C(C)=N\NS(=O)(=O)c1ccc(NC(C)=O)cc1,-5%,-14.3%,18.1%,20.8%,-33.5%,-0.7%
COC1OC(COC(=O)NCCCCC(=O)C(F)(F)F)C(O)C(O)C1O (stereo not given),3.6%,22.6%,-0.5%,29.9%,28.2%,11.6%
CC1=CCC(C(C)C)C2CC(C)(O)CCC12 (stereo not given),-3.1%,-1.8%,7.15%,-24.9%,-4.35%,0.95%
CSc1ccc(C)cc1,30.6%,-15.2%,-24.5%,-21.6%,-9.35%,26.7%
CN1C(=O)OC2OC(C)(c3ccc(S(=O)(=O)c4ccccc4)cc3)C(=O)CC21 (stereo not given),-7.1%,22.7%,-10.5%,-27%,5.65%,2.25%

Structure (SMILES),growth inhibition [1],growth inhibition [2],growth inhibition [3],growth inhibition [4],growth inhibition [5],growth inhibition [6]
CCCCCC(=O)NNC(=O)CCCCC,7.35%,13.8%,7.2%,-4.95%,-21.8%,15.1%
Cn1ncc2c(NC(C)(C)CC(C)(C)C)ncnc21,21.1%,7.95%,1.05%,1.55%,45.4%,16.8%
O=c1[nH]cnc2c1ncn2C1OC(CO)C(O)C1O (stereo not given),8% and -14.7%,8.25% and -20.1%,0.45% and 12.8%,-117% and 5%,15.4% and 21.7%,5.85% and 5.3%
CC[N+](CC)(CC)CCOc1nc(OCC[N+](CC)(CC)CC)nc(OCC[N+](CC)(CC)CC)n1,11.8%,11%,10.3%,9.1%,17.1%,35%
Cc1cc(C)c(S(=O)(=O)Oc2ccccc2)c(C)c1,-14.9%,-7.15%,-8.5%,1.7%,11.8%,-36.7%
O=C1c2c(O)ccc(O)c2C(=O)c2c(NCCNCCO)ccc(NCCNCCO)c21,61.9% and 31.9%,21.6% and -16.4%,54.2% and -52%,-41.9% and -21.4%,9.5% and -63.3%,41% and -16.6%
CC1(C)Oc2ccccc2OC1O (stereo not given),1.5%,0.85%,-1.75%,-14.7%,-10.2%,3%
CSC(=N)N,-8.55% and -15.6%,-18.2% and -17.4%,-52.2%,-46%,1.45%,-2.95% and -29.8%
CCOCC(Br)C(OCC)OCC (stereo not given),19.2%,-6.65%,8.15%,20.9%,0.45%,26.1%
ClCCCSSCCCCl,24.1%,21.2%,20.4%,-7.95%,14.4%,3.85%
C1COC2(OC1)OCCCO2,-14.8%,1.35%,-7.85%,-71.5%,8.75%,3.05%
CCCCCCCCCCCCC(C)O (stereo not given),-23.2%,-50.1%,-18.8%,5.05%,-21.1%,-24.8%
O=C1C(=O)c2ccccc2C(O)=C1CN1CCOCC1,31.6%,32.1%,14.4%,4.65%,28%,8.85%
Cc1nnc(N/N=C(/C(=O)C(C#N)c2ccc(Cl)cc2)C(C#N)c2ccc(Cl)cc2)n1N (stereo not given),-9.3%,19.6%,3.85%,16.6%,12%,7.4%
CCOC(OCC)C(=O)NC(Cc1ccccc1NC(=O)c1ccccc1)c1ccc2c(c1)OCO2 (stereo not given),35.6%,-1.05%,3.9%,4.8%,3.25%,21.4%
CCC1(C=O)C(=O)NC(=O)N1C (stereo not given),3.4%,1.05%,2%,6.25%,1.7%,6.45%
COc1ccc(-c2cc(=O)c3c(O)c(O)c(OC)cc3o2)cc1O,-5.15%,-28.6%,-55.9%,-8.4%,-2.6%,-18.3%
CCn1c(CCCc2nc3c([nH]2)c(=O)n(C)c(=O)n3C)nc2c1c(=O)n(C)c(=O)n2C,6.65%,-38.8%,-45.1%,33.2%,-40.7%,-15.3%
OC1(c2cccc(C(F)(F)F)c2)CCN(C2CC2c2ccccc2)CC1 (stereo not given),87.2% (active),77.7% (active),90.8% (active),85.1% (active),84.3% (active),81.5% (active)
CCC(SC(CC)(CC)C(=O)O)C(N)=O (stereo not given),-9.9%,0.05%,-8.15%,-23%,-6%,-8.1%
